# Data: the antibiotic and cytotoxicity screens of Wong et al. (2023)
# Screen size: about 39,000 compounds; about 3,300 (8.5%) were called active. This is one part of a sample in which actives are shown more often than they occur.
# System: HepG2
# Test: cytotoxicity call (relative viability < 0.9)
# Conditions: 10 µM
row,SMILES,cytotoxicity call
1,C[C@@H]1CCCCO[C@@H](CN(C)S(=O)(=O)c2ccc(Cl)cc2)[C@@H](C)CN([C@H](C)CO)C(=O)c2cc(NC(=O)Nc3ccc(F)cc3)ccc2O1,inactive
2,CC(C)CN1C(=O)[C@@]2(c3ccc([N+](=O)[O-])cc3)CC(=O)N(CC3C4CC5CC(C4)CC3C5)[C@@H]2c2ccc(CO)cc21 (stereo partly specified),inactive
3,C[C@@H]1CN([C@@H](C)CO)C(=O)Cc2cc(NC(=O)Nc3ccc(C(F)(F)F)cc3)ccc2O[C@H]1CN(C)Cc1ccc(C(F)(F)F)cc1,active
4,C[C@H](CO)N1C[C@H](C)[C@@H](CN(C)Cc2ccc(C(F)(F)F)cc2)Oc2c(NC(=O)Nc3ccc(F)cc3)cccc2C1=O,active
5,C[C@@H]1CCCCO[C@H](CN(C)CC2CC2)[C@@H](C)CN([C@H](C)CO)C(=O)c2cc(NC(=O)Nc3ccccc3)ccc2O1,inactive
6,C[C@@H]1CN([C@@H](C)CO)S(=O)(=O)c2ccc(C#Cc3cccnc3)cc2O[C@@H]1CN(C)C(=O)Nc1ccc2c(c1)OCO2,inactive
7,C[C@@H]1CN([C@H](C)CO)C(=O)c2cccc(NC(=O)c3nc4ccccc4s3)c2O[C@@H]1CN(C)C(=O)Nc1ccc(C(F)(F)F)cc1,inactive
8,C[C@H](CO)N1C[C@H](C)[C@H](CN(C)C(=O)c2ccccn2)Oc2cc(C#Cc3ccccc3)ccc2S1(=O)=O,inactive
9,C[C@@H]1CN([C@H](C)CO)C(=O)c2cccc(NS(=O)(=O)c3ccccc3)c2O[C@@H]1CN(C)S(=O)(=O)c1cccs1,inactive
10,CCC(=O)N[C@H]1CC[C@@H](CC(=O)OC)O[C@@H]1CO,inactive
11,COc1c(OCCCN2CCOCC2)ccc2c1N=C(NC(=O)c1cnc(N)nc1)N1CCN=C21,inactive
12,Cc1ccc2nc(CN)cn2c1,inactive
13,C[C@@H]1CCCCO[C@@H](CN(C)C(=O)Nc2ccc(F)cc2)[C@@H](C)CN([C@H](C)CO)C(=O)c2cc(NC(=O)NC3CCCCC3)ccc2O1,inactive
14,C[C@H]1CN([C@@H](C)CO)C(=O)c2cc(C3=CCCC3)cnc2O[C@@H]1CN(C)S(=O)(=O)c1cn(C)cn1,inactive
15,Cc1ccc(S(=O)(=O)Nc2ccc3c(c2)CC(=O)N([C@H](C)CO)C[C@@H](C)[C@@H](CN(C)S(=O)(=O)c2c(C)noc2C)O3)cc1,inactive
16,Cc1ccc(S(=O)(=O)Nc2ccc3c(c2)CC(=O)N([C@H](C)CO)C[C@H](C)[C@@H](CN(C)Cc2ccc(Cl)c(Cl)c2)O3)cc1,inactive
17,C[C@H]1CN([C@@H](C)CO)C(=O)c2cc(NS(=O)(=O)c3cccs3)ccc2O[C@@H]1CN(C)S(=O)(=O)c1ccccc1,inactive
18,CCOC(=O)c1c(CN2CCN(c3ccccc3)CC2)n(-c2ccccc2)c2cc(Br)c(O)cc12,inactive
19,C=c1ccccc1=C1NN=C(CN2CCCC2)O1,inactive
20,CN1C(=O)c2cc(NC(=O)c3ccc(C(F)(F)F)cc3)ccc2OC[C@@H]2O[C@@H](CC(=O)NC3Cc4ccccc4C3)CC[C@@H]21,active
21,O=C(C[C@@H]1CC[C@H]2[C@@H](COC[C@H](O)CN2S(=O)(=O)c2ccccc2F)O1)NCc1ccccc1Cl,inactive

row,SMILES,cytotoxicity call
1,C[C@@H]1O[C@@H](O[C@H]2[C@H](Oc3cc(O)c(C(=O)CCc4ccc(O)cc4)c(O)c3)O[C@H](CO)[C@@H](O)[C@@H]2O)[C@H](O)[C@H](O)[C@H]1O,inactive
2,C[C@@H]1CCCCO[C@H](CN(C)Cc2ccccc2)[C@@H](C)CN([C@H](C)CO)C(=O)c2cc(NC(=O)Cc3ccccc3)ccc2O1,inactive
3,C[C@H]1CN([C@@H](C)CO)C(=O)c2cc(NC(=O)Cn3cnnn3)ccc2O[C@H]1CN(C)Cc1ccccc1,inactive
4,COc1ccc(NC(=O)N(C)C[C@@H]2Oc3ccc(NC(=O)Cn4cnnn4)cc3C(=O)N([C@@H](C)CO)C[C@@H]2C)cc1,inactive
5,COc1ccc(NC(=O)Nc2cccc3c2O[C@H](CN(C)Cc2ccc(Oc4ccccc4)cc2)[C@H](C)CN([C@@H](C)CO)C3=O)cc1,inactive
6,C[C@@H]1CCCCO[C@H](CN(C)CC2CCCCC2)[C@@H](C)CN([C@H](C)CO)C(=O)c2cc(NC(=O)Nc3ccc(F)cc3)ccc2O1,inactive
7,C[C@@H]1CCCCO[C@@H](CN(C)Cc2ccc(C(=O)O)cc2)[C@@H](C)CN([C@@H](C)CO)C(=O)c2cc(NC(=O)Nc3cccc4ccccc34)ccc2O1,inactive
8,C[C@@H]1CN([C@H](C)CO)C(=O)c2cc(NC(=O)Nc3ccc(C(F)(F)F)cc3)ccc2O[C@H]1CN(C)C(=O)Nc1cccc2ccccc12,active
9,COc1ncccc1N,inactive
10,C[C@H](CO)N1C[C@H](C)[C@H](CN(C)Cc2ccc(Cl)c(Cl)c2)Oc2ccc(NC(=O)Cc3cn(C)c4ccccc34)cc2CC1=O,active
11,COc1cc(Nc2ncc3c(n2)-c2ccc(Cl)cc2C(c2c(F)cccc2OC)=NC3)ccc1C(=O)O,active
12,C[C@@H]1CCCCO[C@@H](CN(C)C(=O)C2CCCCC2)[C@@H](C)CN([C@H](C)CO)C(=O)c2cc(NC(=O)Nc3ccc(C(F)(F)F)cc3)ccc2O1,inactive
13,O/N=C1\CCCCc2c1[nH]c1ccc(C3CCCCC3)cc21,inactive
14,C[C@H]1CCCCO[C@H](CN(C)C(=O)Nc2ccc(C(F)(F)F)cc2)[C@@H](C)CN([C@@H](C)CO)C(=O)c2cc(NC(=O)Nc3cccc4ccccc34)ccc2O1,inactive
15,Cc1ccc(S(=O)(=O)N(C)C[C@H]2OCCCC[C@@H](C)Oc3ccc(NC(=O)Nc4c(C)noc4C)cc3C(=O)N([C@H](C)CO)C[C@H]2C)cc1,inactive
16,CC(C)C(=O)[C@@H]1C(=O)O[C@@H](c2ccoc2)[C@]2(C)[C@H](O)[C@@H](O)[C@@]34O[C@]5(C)O[C@]3([C@H]12)[C@H](O)[C@@]1(O)[C@H](O)[C@]2(C)C[C@]1(O5)[C@@]4(C)[C@H]2CC(=O)O,active
17,C[C@@H]1CN([C@H](C)CO)C(=O)c2cc(NC(=O)Nc3ccc(F)cc3)ccc2O[C@H]1CN(C)Cc1ccc(Cl)c(Cl)c1,inactive
18,C[C@@H]1CN([C@@H](C)CO)C(=O)c2cc(NS(=O)(=O)c3ccc(Cl)cc3)ccc2O[C@@H]1CN(C)Cc1ccc(C(=O)Nc2ccccc2N)cc1,active
19,C[C@@H]1CCCCO[C@@H](CN(C)C(=O)Nc2cccc3ccccc23)[C@@H](C)CN([C@H](C)CO)C(=O)c2cc(NS(=O)(=O)c3ccccc3)ccc2O1,inactive
20,C[C@@H]1CN([C@@H](C)CO)C(=O)c2c(c3ccccc3n2C)-c2ccccc2CO[C@H]1CN(C)C(=O)NC1CCCCC1,inactive
